# Results published in PubChem BioAssay (EPA / NIEHS).
# Where “and” joins values, the source holds several entries; their conditions need not be identical. Equal values may be shown once. Records with an inconclusive call do not appear. The source holds several records for some structures; these can differ, active in one and inactive in another. Calls of active or inactive are those of the source. The calls were made as follows, unless noted: active = hit-call score of the fitted dose curve at least 0.9, where 1 is the maximum; inactive = score below 0.9.
# Experiments:
# [1] = TAMU_HCS_1.5hr_SingleDonor1434_Cytotoxicity: Cytotoxicity Assessment using High-content Screening (HCS) Fluorescent Imaging for the Texas A&M University (TAMU) 1.5-hr Human Induced Pluripotent Stem Cell (iPSC)-derived Cardiotoxicity Assay (AID 2284234; active = hit-call score of the fitted dose curve at least 0.9, where 1 is the maximum)
# Procedure, shortened: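 Nuclear counts from Hoechst 33342 imaging define cytotoxicity here, with EC10 (10% cell-count loss relative to DMSO) as point of departure. iPSC cardiomyocytes received 0.2-100 uM test chemical in 0.5% DMSO for 1.5 h at 37 C.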
# [2] = TAMU_PeakParms_SingleDonor1434_QT: Texas A&M University (TAMU) 1.5-hr Human Induced Pluripotent Stem Cell (iPSC)-derived Cardiomyocytes Calcium (Ca+2) Flux Assay for Cardiotoxicity: QT (decay-rise ratio) (AID 2284235; active = hit-call score of the fitted dose curve at least 0.9, where 1 is the maximum)
# Procedure, shortened: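 Decay/rise ratio of calcium-flux fluorescence scored after 90 min exposure (37C) of donor 1434 iPSC cardiomyocytes to 0.2–100 uM (0.5% DMSO). Beat-cessation and severe-notch points removed; POD is EC05, a 5% rise over DMSO.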
# [3] = CCTE_Mundy_HCI_Cortical_NOG_NeuronCount: CCTE's Neurite Outgrowth Assay in rat cortical cells for Neuron Count, Mundy Lab (AID 2284236; active = hit-call score of the fitted dose curve at least 0.9, where 1 is the maximum;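 also: neurons counted by imaging betaIII-tubulin and Hoechst stained cortical cells; cells exposed to compound for about 48 hours before fixation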)
# Procedure, shortened: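 Read-out: neuron number by high-content imaging of betaIII-tubulin (Alexa Fluor-488) and Hoechst-labelled rat primary cortical cells.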
# [4] = CCTE_Mundy_HCI_Cortical_NOG_BPCount: CCTE's Neurite Outgrowth Assay in rat cortical cells for Branch Point Count, Mundy Lab (AID 2284237);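 as to AC50: branch points counted about two days after chemical exposure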
# Procedure, shortened: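 Measured 50.33 h after dosing, this morphology endpoint uses rat primary cortical cultures labelled for betaIII-tubulin. Branch points are quantified by high-content imaging, with DMSO as negative control and baseline.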
# [5] = CCTE_Mundy_HCI_hNP1_CellTiter: CCTE's Cell Titer-Glo 2 Assay in human neuroprogenitor cells for Viability, Mundy Lab (AID 2284241; active = hit-call score of the fitted dose curve at least 0.9, where 1 is the maximum;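 as to AC50: a hit is a drop in ATP luminescence versus DMSO meaning reduced viability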)
# Procedure, shortened: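 Measures ATP content in human neural progenitors derived from WA09 embryonic cells. Read-out at 26.5 hours after dosing, with DMSO serving as the negative control and baseline.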
# [6] = CCTE_Mundy_HCI_Cortical_Synap_Neur_Matur_CellBodySpotCount: CCTE's Synaptogenesis and Neurite Maturation Assay in rat cortical cells for Cell Body Spot Count, Mundy Lab (AID 2284223)
# Procedure, shortened: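 Primary rat cortical cultures, AraC added at DIV 5; dosed DIV 7 through DIV 12 […]. Fixed, stained for MAP2 and synaptophysin with Hoechst; cell body-associated synaptophysin puncta per neuron counted by high-content imaging, loss vs DMSO.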
# [7] = CCTE_Mundy_HCI_hNP1_Pro_ResponderAvgInten: CCTE's Proliferation Assay in human neuroprogenitor cells, Mundy Lab (AID 2284224; active = hit-call score of the fitted dose curve at least 0.9, where 1 is the maximum;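 also: human neural progenitor cells hNP1 derived from WA09 embryonic stem cells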)
# Procedure, shortened: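 Human neuroprogenitors (hNP1, WA09 lineage) receive test chemical after 40 to 44 hours of attachment. A four-hour BrdU pulse begins twenty hours later, followed by fixation and high content imaging; signal is referenced to DMSO controls.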
# [8] = CCTE_Mundy_HCI_hNP1_Casp3_7: CCTE's Caspase-Glo 3/7 Assay in human neuroprogenitor cells for Apoptosis, Mundy Lab (AID 2284240)
# Procedure, shortened: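 Neuroepithelial-lineage stem cells from WA09 embryonic cells were treated with chemicals after 40–44 h of culture. Twenty-four hours later, caspase-3/7 activation was detected luminescently after a 30 min room-temperature reagent step, with DMSO as baseline.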
# [9] = CCTE_Mundy_HCI_Cortical_Synap_Neur_Matur_NeuronCount: CCTE's Synaptogenesis and Neurite Maturation Assay in rat cortical cells for Neuron Count, Mundy Lab (AID 2284242; active = hit-call score of the fitted dose curve at least 0.9, where 1 is the maximum;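 as to AC50: neuron number from Hoechst nuclei and MAP2 staining by high-content imaging; hits reduce neuron count versus DMSO baseline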)
# Procedure, shortened: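 Rat cortical cultures; AraC DIV 5; chemical dosing + media change DIV 7 to DIV 12 (288.33 h readout). Fix, Hoechst, anti-MAP2/anti-synaptophysin immunostain; HCI neuron count vs DMSO baseline.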
# [10] = UKN4_HCS_LUHMES_cell_viability: Viability Assessment in the University of Konstanz (UKN) Leist Lab Neurite Outgrowth Assay in human LUHMES cells (UKN4) (AID 2284232)
# Procedure, shortened: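 Day-2 differentiated LUHMES, 30000 cells/well, dosed ~30 min–2 h post-seeding; 24 h treatment incl. staining; Hoechst H-33342 + calcein-AM at 23.5 h; HCS imaging; DMSO-normalized, bidirectional fit.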
# [11] = BSK_BT_PBMCCytotoxicity: PBMC Cytotoxicity Assessment in the BioMAP Diversity Plus: BT Assay (AID 2284225); conditions: primary human B cells with PBMC;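 also: PBMC viability measured by Alamar Blue dye reduction fluorescence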
# Procedure, shortened: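 Primary human co-culture of B cells and PBMC, pre-dosed 1 h then activated with SEB and TSST-1. Cytotoxicity is taken from Alamar Blue dye reduction, added for 6 h at the end of a 90 h incubation.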
# [12] = read-out: Secreted IgG (sIgG), gene 3500; experiment: BSK_BT_sIgG: BioMAP Diversity Plus: BT Assay for Secreted IgG (sIgG) Biomarker Activity (AID 2284226); conditions: primary human B cells with PBMC
# Procedure, shortened: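 Human B cell/PBMC co-culture; compound exposure 24 h; sIgG by ELISA; gain-of-signal fit vs DMSO baseline.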
# [13] = BSK_BT_Bcell_Proliferation: Viability Assessment in the BioMAP Diversity Plus: BT Assay for B cell Proliferation (AID 2284227); conditions: primary human B cells with PBMC
# Procedure, shortened: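 Human B cells co-cultured with PBMC were dosed with test chemicals and relative cell number was quantified by SRB staining at 72 h. Cells were fixed in 10% TCA, stained with 0.1% SRB and read at 560 nm. Activity was fitted in the positive direction against DMSO.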
# [14] = read-out: Interleukin 6 (IL6), IL6 (gene 3569); experiment: BSK_BT_xIL6: BioMAP Diversity Plus: BT Assay for Interleukin 6 (IL6) Biomarker Activity (AID 2284228); conditions: primary human B cells with PBMC
# Procedure, shortened: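 Human B cell/PBMC co-culture; secreted IL-6 quantified by Luminex xMAP 24 h after chemical dosing, fitted relative to DMSO. Parallel PBMC viability by Alamar Blue after 1 h pretreatment, 20 ng/mL SEB and TSST-1, 90 h incubation.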
# [15] = read-out: Interleukin 17A (IL17A), IL17A (gene 3605); experiment: BSK_BT_xIL17A: BioMAP Diversity Plus: BT Assay for Interleukin 17A (IL17A) Biomarker Activity (AID 2284229); conditions: primary human B cells with PBMC
# Procedure, shortened: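 Co-culture of human B cells and PBMC, dosed for 24 h in 96-well format. Secreted IL-17A measured with Luminex xMAP; gain-direction fitting against DMSO as baseline.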
# [16] = read-out: Tumor necrosis factor (Homo sapiens) (UniProt P01375); experiment: BSK_BT_xTNFa: BioMAP Diversity Plus: BT Assay for Tumor necrosis factor alpha (TNF-alpha) Biomarker Activity (AID 2284230); conditions: primary human B cells with PBMC
# Procedure, shortened: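 B cells with PBMC in co-culture, dosed and sampled at 24 h; secreted TNF-alpha measured by Luminex xMAP bead assay. Activity fitted in the gain direction against DMSO as negative control and baseline.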
# [17] = read-out: Vascular cell adhesion molecule 1 (VCAM1), VCAM1 (gene 7412); experiment: BSK_MyoF_VCAM1: BioMAP Diversity Plus: MyoF Assay for Vascular cell adhesion molecule 1 (VCAM1) Biomarker Activity (AID 2284231); conditions: primary human lung fibroblasts
# Procedure, shortened: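 Primary human lung fibroblasts (BioMAP MyoF system) dosed with chemical, VCAM-1 measured by ELISA 24 hours later. Fitted in the positive direction against DMSO; parallel SRB staining assessed cytotoxicity.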
# [18] = read-out: Collagen I, COL1A1 (gene 1277); experiment: BSK_MyoF_CollagenI: BioMAP Diversity Plus: MyoF Assay for Collagen I Biomarker Activity (AID 2284238); conditions: primary human lung fibroblasts
# Procedure, shortened: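 Primary human lung fibroblasts (MyoF system) treated 24 h; Collagen I quantified by ELISA and fitted in positive direction against DMSO. Parallel SRB total-protein staining assessed overt cytotoxicity.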
# [19] = read-out: Collagen III, COL3A1 (gene 1281); experiment: BSK_MyoF_CollagenIII: BioMAP Diversity Plus: MyoF Assay for Collagen III Biomarker Activity (AID 2284239); conditions: primary human lung fibroblasts
# Procedure, shortened: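 Primary human lung fibroblasts (BioMAP MyoF system) exposed 24 h. Collagen III measured by ELISA; positive-direction fit relative to DMSO.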
# [20] = read-out: Interleukin 17F (IL17F), IL17F (gene 112744); experiment: BSK_BT_xIL17F: BioMAP Diversity Plus: BT Assay for Interleukin 17F (IL17F) Biomarker Activity (AID 2284243); conditions: primary human B cells with PBMC
# Procedure, shortened: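 Human PBMC co-cultured with B cells, compound exposure 24 h; secreted IL-17F quantified by Luminex xMAP, referenced to DMSO control. PBMC viability measured in parallel by Alamar Blue reduction.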
# Sequence of Tumor necrosis factor (Homo sapiens) (P01375 whole entry, looked up): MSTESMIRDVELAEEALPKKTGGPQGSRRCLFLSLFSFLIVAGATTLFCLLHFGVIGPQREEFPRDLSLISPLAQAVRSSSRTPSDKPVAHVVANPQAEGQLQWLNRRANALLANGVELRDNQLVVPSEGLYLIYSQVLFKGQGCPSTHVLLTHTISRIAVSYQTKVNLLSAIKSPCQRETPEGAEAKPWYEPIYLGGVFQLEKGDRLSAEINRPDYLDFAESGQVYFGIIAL
smiles,measurement,setting,value
C=C(C)[C@H]1Cc2c(ccc3c2O[C@@H]2COc4cc(OC)c(OC)cc4[C@@H]2C3=O)O1,AC50,[1],10 nM (active)
same,outcome,[2],inactive
same,AC50,[3],0.135 µM (active)
same,AC50,[4],17.5 nM (active)
same,AC50,[5],0.159 µM (active)
CCOP(=S)(OCC)Oc1ccc2c(C)c(Cl)c(=O)oc2c1,outcome,[6],inactive
same,outcome,[7],inactive
same,outcome,[3],inactive
same,AC50,[4],86400 nM (active)
same,AC50,[8],73.8 µM (active)
same,AC50,[5],38.6 µM (active)
same,outcome,[9],inactive
COP(=O)(OC)OC(Br)C(Cl)(Cl)Br (stereo unspecified),AC50,[6],9920 nM (active)
same,outcome,[6],inactive
same,AC50,[7],14 µM (active) and 16.7 µM (active)
same,AC50,[3],30.2 µM (active) and 29.5 µM (active)
same,AC50,[4],30.4 µM (active) and 22.1 µM (active)
same,AC50,[8],11.9 µM (active)
same,outcome,[8],inactive
same,AC50,[5],17.8 µM (active) and 85 µM (active)
same,AC50,[9],26.1 µM (active)
same,outcome,[9],inactive
CN1COCN(Cc2cnc(Cl)s2)C1=N[N+](=O)[O-],outcome,[6],inactive
same,outcome,[7],inactive
same,outcome,[4],inactive
same,outcome,[8],inactive
same,outcome,[5],inactive
same,outcome,[9],inactive
CCOP(=S)(OCC)Oc1cc(C)nc(C(C)C)n1,outcome,[6],inactive
same,outcome,[7],inactive
same,AC50,[4],110 nM (active)
same,outcome,[8],inactive
same,outcome,[9],inactive
CON=C(C(=O)OC)c1ccccc1CON=C(C)c1cccc(C(F)(F)F)c1,AC50,[6],3430 nM (active)
same,AC50,[7],79.9 µM (active)
same,AC50,[3],1.78 µM (active)
same,AC50,[4],929 nM (active)
same,AC50,[8],50 µM (active)
same,AC50,[5],50 µM (active)
same,AC50,[9],0.293 µM (active)
CSC1=N[C@@](C)(c2ccccc2)C(=O)N1Nc1ccccc1,outcome,[6],inactive
same,outcome,[7],inactive
same,outcome,[3],inactive
same,outcome,[4],inactive
same,outcome,[8],inactive
same,outcome,[5],inactive
CC(=NC#N)N(C)Cc1ccc(Cl)nc1,outcome,[6],inactive
same,outcome,[7],inactive
same,outcome,[10],inactive
same,outcome,[3],inactive
same,outcome,[4],inactive
same,outcome,[8],inactive
same,outcome,[5],inactive
CCOP(=O)(SC(C)CC)N1CCSC1=O (stereo unspecified),outcome,[6],inactive
same,outcome,[4],inactive
same,outcome,[8],inactive
same,outcome,[5],inactive
O=[N+]([O-])c1cc(C(F)(F)F)c(Cl)c([N+](=O)[O-])c1Nc1ncc(C(F)(F)F)cc1Cl,AC50,[6],1900 nM (active)
same,AC50,[7],1.89 µM (active)
same,AC50,[11],4220 nM (active)
same,AC50,[12],282 nM (active)
same,AC50,[13],2570 nM (active)
same,AC50,[14],3720 nM (active)
same,AC50,[15],730 nM (active)
same,AC50,[16],3970 nM (active)
same,AC50,[17],2530 nM (active)
same,AC50,[3],1.94 µM (active)
same,AC50,[4],740 nM (active)
same,AC50,[18],2520 nM (active)
same,AC50,[19],2720 nM (active)
same,AC50,[8],2.95 µM (active)
same,AC50,[5],2.4 µM (active)
same,AC50,[9],0.717 µM (active)
same,AC50,[20],1350 nM (active)
S=C1NCCN1,outcome,[6],inactive
same,outcome,[7],inactive
same,outcome,[4],inactive
same,outcome,[8],inactive
same,outcome,[5],inactive
same,outcome,[9],inactive
COP(=O)(OC)C(O)C(Cl)(Cl)Cl (stereo unspecified),AC50,[7],50 µM (active)
same,outcome,[4],inactive
same,AC50,[8],15.5 µM (active)
same,outcome,[5],inactive
same,AC50,[9],50 µM (active)
CCCCSP(=O)(SCCCC)SCCCC,AC50,[6],22900 nM (active)
same,outcome,[6],inactive
same,AC50,[7],50 µM (active) and 74.1 µM (active)
same,AC50,[3],86.4 µM (active) and 68.4 µM (active)
same,AC50,[4],84.4 µM (active) and 76 µM (active)
same,AC50,[8],35.8 µM (active) and 32.8 µM (active)
same,AC50,[5],66.9 µM (active)
same,AC50,[9],86 µM (active) and 24.4 µM (active)
CCCSP(=O)(OCC)SCCC,outcome,[6],inactive
same,outcome,[7],inactive
same,outcome,[3],inactive
same,outcome,[4],inactive
same,outcome,[8],inactive
same,outcome,[5],inactive
same,AC50,[9],3.79 µM (active)
same,outcome,[9],inactive
